In PubChem BioAssay AID463173 (ICCB-Longwood Screening Facility, Harvard Medical School, 2010):
Among all 52,000 compounds or so, about 4,300 (8.3%) were called active. The full list was thinned out, with actives kept by preference. Values without a mark were called inactive. Rule as the data show it: active = survival mostly below about 52% (no sharp cut-off); inactive = mostly above about 56%.

These compounds were tested on DeltatarO mutant (assay: growth inhibition of S. aureus wild type versus tarO mutant, primary screen, teichoic acid synthesis inhibitors, RN4220, OD600 (AID 463173)). Details: OD600, 18 h, hits give low values, screened at 18.75 µg/mL (by protocol).

SMILES | survival
CCOC(=O)c1sc2ccccc2c1S(=O)(=O)Nc1c(C)cccc1C | 70%
CC(=O)N1CCC(N(Cc2ccc(C)o2)C(=O)Nc2cccc(C(F)(F)F)c2)CC1 | 91%
CCc1cccc(C)c1NC(=O)Cn1c(=O)cc(C(F)(F)F)c2c(C)nn(C)c21 | 85%
COc1cccc(CNC(=O)CCc2nnc3n(CC(C)C)c(=O)c4ccccc4n23)c1 | 85%
O=C(CSc1c2c(nc3cc(Cl)ccc13)CCCC2)NCc1ccccc1Cl | 75%
O=C(O)CCSc1nc2ccccc2o1 | 87%
CCOc1ccc(CCNC(=O)CN2C(=O)COc3ccc(S(=O)(=O)N4CCCC4)cc32)cc1 | 69%
CCc1nnc(NC(=O)c2c(O)c3ccccc3[nH]c2=O)s1 | 84%
Cc1nn(C(C)(C)C)c(OC(=O)C(C)(C)C)c1Sc1ccccc1 | -10% (active)
Cc1cc(C)c(NC(=O)Cn2c(=O)oc3cc(S(=O)(=O)N4CCCCCC4)ccc32)c(C)c1 | 83%
COc1nnc(-c2ccc(N3CCCCC3)c(NC(=O)c3ccc(C)cc3)c2)c2ccccc12 | 26% (active)
CCc1ccc2oc(C(=O)Nc3nc(-c4ccccc4)ns3)c(C)c2c1 | 53%
COc1ccc(-c2cc(C(=O)Oc3ccccc3)c3cc(C)ccc3n2)cc1 | 9% (active)
N#Cc1ccccc1CSc1nc(N)cc(N)n1 | 106%
COC(=O)c1sc2cccc(F)c2c1S(=O)(=O)Nc1ccc(N(C)C)cc1 | 66%
COC(=O)c1ccccc1NC(=O)c1cc2cc(C)ccc2n1C | 99%
CCc1cc(C=Nc2ccccc2)c(O)s1 | 98%
COC(=O)c1ccc(NC(=O)CN(CCc2ccccc2)S(=O)(=O)c2ccc(OC)cc2)cc1 | 69%
Cc1ccc(C)c(NC(=O)Cn2c(=O)n(CCC(=O)NCc3ccc4c(c3)OCO4)c(=O)c3ccccc32)c1 | 104%
Cc1ccc(N2C(=O)c3n[nH]c(C)c3C2c2ccccc2Cl)cc1 (stereo not given) | 120%
Cc1cn(C)c(CC(=O)NCc2cccc(Cl)c2)c1C(=O)O | 20% (active)
Cc1cccc(-c2nnc(SCC(=O)NC3CCCCC3)o2)c1 | 82%
COc1ccc(NC(=O)c2cc3c(=O)n(Cc4cccnc4)ccc3nc2C)c(OC)c1 | 83%

SMILES | survival
COc1cccc(CNC(=O)CCc2nc(-c3ccc(C)cc3)no2)c1 | 145%
CCOc1ccc(CNC(=O)c2ccc3c(c2)sc2nc(-c4ccc(OC)cc4)cn23)cc1 | 84%
COc1cccc(CNC(=O)c2c(C)nn(-c3cccc(C)c3)c2-n2cccc2)c1 | 81%
CC1=C(C(=O)Nc2ccccc2)C(c2ccc(C(=O)O)cc2)n2nc(SCC(=O)c3ccc(C)cc3)nc2N1 (stereo not given) | 82%
O=C(c1cc2ccc3cccnc3c2[nH]1)N1CCN(c2ccccc2)CC1 | 75%
CCOc1ccccc1NC(=O)NC1(C(=O)NCc2ccco2)CCCCC1 | 84%
Cc1cc(N2CCN(c3ccc(F)cc3)CC2)n2nc(-c3ccc(Cl)cc3)nc2n1 | 49%
CCCOc1ccc(C(=O)Nc2cccc(NC(=O)c3cccc(Cl)c3)c2)cc1 | 70%
CCC(=O)n1nc(-c2ccccc2)nc1N | 104%
CCN1CCN(C(=O)c2ccc(S(=O)(=O)N(CC)CC)cc2)CC1 | 85%
Cc1ccc(-c2cc(C(F)(F)F)c(C#N)c(SCC(=O)Nc3ccccc3)n2)cc1 | 53% (active)
CC(=O)N1CCN(CCN2C(=O)C3C4c5ccccc5C(c5ccccc54)C3C2=O)CC1 (stereo not given) | 94%
CCC(C)c1ccc(OCC(=O)Nc2cccc3ccc(C)nc23)cc1 (stereo not given) | -3% (active)
CC1(N2CCOCC2)CC(=O)N(c2ccccc2)O1 (stereo not given) | 62% (active)
CCOc1ccc(CN2C(=O)c3ccccc3Sc3ccc(C(=O)NCCc4ccccc4)cc32)cc1 | 58%
COc1ccccc1-c1nc2c(c(SCc3ccc(F)cc3Cl)n1)Cc1c(CO)cnc(C)c1O2 | 69%
CCc1ccc(NC(=O)CC2C(=O)N(c3ccccc3)C(=O)N2C(C)C)cc1 (stereo not given) | -5% (active)
CCS(=O)(=O)c1ccccc1C(=O)N(Cc1cccnc1)c1nc2cc(C)c(C)cc2s1 | 112%
COc1cccc(Nc2nnc(-c3cc4ccc(O)cc4oc3=O)s2)c1 | 85%
COc1cc2c(C(=O)N3CCN(c4cc(Cl)ccc4C)CC3)cn(CC(C)C)c(=O)c2cc1OC | 40% (active)
Cn1c(=O)n(C)c2cc(NC(=O)C(F)(F)F)ccc21 | 94%
COc1ccc(S(=O)(=O)Nc2cccc(-c3ccc(N4CCCC4)nn3)c2)cc1F | 85%
CCOc1ccc(NC(=O)CCc2c(C)nc3nc(-c4cc(OC)cc(OC)c4)nn3c2C)cc1 | 78%

SMILES | survival
O=C(CN(c1ccc(Cl)c(C(F)(F)F)c1)S(=O)(=O)c1ccccc1)Nc1cccnc1 | 47% (active)
CCOc1ccccc1CNC(=O)Cn1nc(N2CCN(c3ccccc3)CC2)ccc1=O | 84%
CC1(c2ccccc2)OC(=O)C(C#N)C12CCCCC2 (stereo not given) | 103%
COc1ccc(CCCc2nnc(SCC(=O)Nc3cccc(F)c3C)o2)cc1 | 39% (active)
Cc1cc(N2CCN(c3ccc(F)cc3)CC2)n2cnnc2n1 | 79%
Cc1cccc(OC(C)C(=O)N2CCC(c3nc4ccccc4o3)CC2)c1C (stereo not given) | 75%
CCCN(CCC)CCCNC(=O)Cn1ncc2c3ccccc3n(Cc3ccc(F)cc3)c2c1=O | 91%
Cc1cccc(N2CCN(C(=O)c3cc4c(=O)oc5ccccc5c4s3)CC2)c1C | 66%
COc1ccc(CCNC(=O)CCCn2nc(C)c3sc4ccccc4c3c2=O)cc1OC | 83%
Cc1ccc(CSc2cn(CCNC(=O)c3cccs3)c3ccccc23)cc1 | 58%
COc1cc(OC)cc(C(=O)Nc2ccc(-c3nc4ccccc4s3)cc2C)c1 | 72%
CN(C(=O)c1c2c(nc3ccccc13)C(=O)N(C1CCCCC1)C2)c1ccc(F)cc1 | 0% (active)
COc1cc(OC)c(NC(=O)C2=C(C)C(=O)OC23CCN(C(C)=O)CC3)cc1Cl | 75%
Cn1cc(S(=O)(=O)N2CCCCC2)cc1C(=O)N1CCN(c2ccc(F)cc2)CC1 | 55%
Cc1ccccc1CNC(=O)c1ccc(CS(=O)Cc2ccc(Cl)cc2)o1 (stereo not given) | 79%
O=C(CSc1c2c(nc3ccc(Cl)cc13)CCCC2)N1CCCCC1 | 22% (active)
C=Cc1ccc(Cn2nc(-c3ccc(C)c(S(=O)(=O)N(CC)CC)c3)ccc2=O)cc1 | 53%
CCCOc1ccc(CNC(=O)C(NS(=O)(=O)c2cccs2)C(C)C)cc1 (stereo not given) | 77%
CCOc1ccc(NC(=O)Cn2cc(C(=O)c3ccc(C)cc3)c(=O)c3cc4c(cc32)OCO4)cc1 | 70%
Cc1cc2c(cc1S(=O)(=O)NCc1ccccc1)OCC(=O)N2 | 91%
COc1cc(NC(=O)CSc2ccc(-c3sc(C)nc3C)nn2)cc(OC)c1 | 6% (active)
CCOc1ccc2c(c1)c(=O)c(S(=O)(=O)c1ccc(F)cc1)cn2CC(=O)Nc1ccccc1C | 96%
CC(CCO)Nc1nc2c(c(=O)n(C)c(=O)n2C)n1Cc1ccc(Br)cc1 (stereo not given) | 140%

SMILES | survival
CCCOc1ccc(C2c3c(-c4ccccc4O)n[nH]c3C(=O)N2Cc2ccncc2)cc1OCC (stereo not given) | 90%
CC(=O)N(C)c1nc(-c2ccccc2)cs1 | 80%
COCCCNC(=O)Cn1nc(N2CCN(c3ccccc3)CC2)ccc1=O | 91%
O=C(Nc1ccc(O)c(-c2nc3ccccc3o2)c1)c1ccco1 | 71%
COc1ccccc1-c1ccnc2c(-c3ccc(Br)cc3)c(C)nn12 | 94%
CCc1ccc(S(=O)(=O)c2nnn3c2nc(N2CCC(C(N)=O)CC2)c2cc(Cl)ccc23)cc1 | 69%
CC(=O)Nc1ccc(S(=O)(=O)N2CCC(C)CC2)cc1 | 96%
CN(C)Cn1c(O)c(N=NC(=O)c2ccccc2)c2ccccc21 | 93%
O=C(Nc1cc(-c2ccccc2)sc1C(=O)O)c1cccc(F)c1 | 38% (active)
Cc1ccc(C(C(=O)NCc2ccccc2)N(C(=O)C2COc3ccccc3O2)c2cccc(O)c2)o1 (stereo not given) | 45% (active)
CC(NC(=O)C(=O)Nc1c2c(nn1-c1ccccc1)CSC2)c1ccccc1 (stereo not given) | 61%
CCSc1nc(-c2ccccc2)nc2c1Cc1c(CO)cnc(C)c1O2 | 93%
CCc1ccc(-c2nc(CS(=O)CC(=O)NCCc3ccc(C)cc3)c(C)o2)cc1 (stereo not given) | 89%
Oc1c(C(Nc2ccccn2)c2ccccc2F)ccc2cccnc12 (stereo not given) | 102%
CCn1c(=O)cc(OCC(=O)Nc2ccc(C)c(F)c2)c2ccccc21 | 60%
COc1cc(C2c3c(-c4ccccc4O)n[nH]c3C(=O)N2Cc2ccco2)ccc1OCC(C)C (stereo not given) | 7% (active)
CN(C)c1ccc(NC(=O)CSC2=Nc3ccccc3C3=NC(CCC(=O)NCc4cccs4)C(=O)N23)cc1 (stereo not given) | 75%
COc1cccc(NC(=O)CSc2c3c(nc4ccccc24)CCCC3)c1 | 43% (active)
COc1ccc2oc(-c3ccc(C)c(NC(=O)c4ccc5c(c4)OCCO5)c3)nc2c1 | 70%
C=C(C)c1cccc(C(C)(C)NC(=O)N(C)C2CCN(C)CC2)c1 | 82%
O=C(COCc1cc(-c2cccs2)on1)N1CCN(c2ccccc2)CC1 | 72%
